In PubChem BioAssay (NCI) one finds growth data, which are given here for 40 compounds.

The structures appear in SMILES notation. Where “and” joins values, the source holds several entries; their conditions need not be identical. Equal entries are not always repeated. This is part of a sample that, as a whole, favours compounds with a hit. Of some 83,000 tested, about 20% had one in any assay.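 Cells were grown in 96-well plates and exposed to the test compound at a single concentration for 48 hours; results are reported as percent growth, with values below 10 considered active.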 A number with no mark means an inactive call. Calls of active or inactive are those of the source.

The subject of the assay is MDA-MB-468 breast. As to the kind of experiment: NCI-60 one-dose screen, 48 h (100 = growth as untreated, 0 = no growth, -100 = all killed). To be noted: 10 µM unless noted.
In the case of `O=C1c2ccccc2C(=O)C1c1ccc(Br)cc1`, the growth was 115%.
Take `Cc1cccc(-c2nc(C(C)C)sc2-c2ccnc(NCCCNS(=O)(=O)c3ccc(Cl)cc3)c2)c1`: the growth is 55.2%.
Turning to `CCCCCCCCCCCCCCCCCCOc1ccccc1N`, the growth was 101%.
The value for `CN(C)S(=O)(=O)Oc1ccc(-c2sc3cc(OS(=O)(=O)N(C)C)ccc3c2C(=O)c2ccc(OCCN3CCCCC3)cc2)cc1` was 61.7%.
As for `COc1ccc(-c2cnc3c(-c4cccc5ncccc45)cnn3c2)cc1`, the growth is 57.1%.
Turning to `COc1ccc(C/C(C)=C(\c2ccc(Cl)cc2)c2ccc(OCCN3CCCCC3)cc2)cc1`, the growth is 98.2%.
In the case of `FC(F)(F)c1cccc(CNC2CCN(CCc3ccccc3)CC2)c1`, the growth was 87.2%.
Next, `O=C(NC(=S)Nc1ccc(Cl)cc1)c1ccccc1`: -37% (active).
`CC1=C(C(=O)OCC2CCN(C(=O)OC(C)(C)C)CC2)[C@H](c2cccc(C#N)c2)C2=C(CC(C)(C)CC2=O)N1`: the growth is 59.9%.
For the compound `OC(COc1cccc2ccccc12)CN1CCN(c2ccccc2Cl)CC1` (stereo not given), the growth was 89.7%.
Next, `O=C(/C=C/c1ccccc1)c1cccc(O)c1`: 111% and 90.2%.
For the compound `Cc1ccsc1[C@H]1c2[nH]c3ccccc3c2C[C@H]2C(=O)N(CCCCCCC(=O)NO)CC(=O)N12`, the growth is 46.6%.
With `Cc1cnc(SCc2ccc(Cl)cc2)[nH]c1=S`, the growth was 110%.
Next, `O=C1/C(=C\c2cccc(OCCCCCOc3ccc(Cl)cc3)c2)N=C2SCCCN12`: 9.3% (active); `CCCC(=O)c1cccs1`: 96.9%.
The value for `C=C(C)[C@@H]1CC[C@]2(C(=O)OC)CC[C@]3(C)[C@H](CC[C@@H]4[C@@]5(C)C/C(=C/c6cccc(I)c6)C(=O)C(C)(C)[C@@H]5CC[C@]43C)[C@@H]12` was 86.7%; that for `O=c1c2cccc3c(Nc4ccccn4)ccc(c32)c2nc3ccccc3n12` was -22.4% (active).
Next, `O=C(Nc1ccc(Cl)cc1)c1cc2cc(F)ccc2cc1O`: -1.3% (active).
As for `S=C1SCN(Cc2ccccc2)CN1Cc1ccccc1`, the growth is 38.5%.
On to `O=C(NNC(=O)c1ccc(NC(=O)c2ccccn2)cc1)Nc1ccc2ccccc2c1`, for which the growth was 119%.
Next, `Cc1cc(O)cc(-c2c(-c3ccnc(-c4cccnc4)c3)cnn2C)c1`: 48.1%; `O=C(CO[N+](=O)[O-])Nc1ccc(C(=O)/C=C/c2ccc3c(c2)OCO3)cc1`: 91.9%; `COc1cccc(-c2nc3sccn3c2-c2ccnc(NCCNS(=O)(=O)c3cccc(F)c3)c2)c1`: 25.6%.
Next, `COc1cc(Cn2cc3c(c2)-c2onc(CN4CCOCC4)c2CC3)cc(OC)c1OC`: 81.5%.
Consider `O=C(O)CCCl`, for which the growth is 94.6%.
With `CNC(=O)c1cc(Oc2ccc(CC(=O)Nc3cc(C(C)(C)C)cn3C)cc2)ccn1`, the growth was 29.5%.
In the case of `COc1cc(C2CC(c3ccc4c(c3)OCO4)=NN2C=O)cc(OC)c1OC` (stereo not given), the growth was -12.7% (active).
The value for `COc1ccc(/C=c2/c(=O)[nH]c3nc4sc(C)c(C)c4c(=O)n23)cc1` was 83.1%; that for `O=c1cc(Cc2ccc([N+](=O)[O-])cc2)[nH]c(=O)[nH]1` was 105%.
With `O=C1[C@@H](OS(=O)(=O)CC(F)(F)F)[C@H](c2ccc(F)cn2)N1c1cc2c3ccccc3ccc2c2ccccc12`, the growth was 89.4%.
`Cc1nccc2c3ccc(OCc4cn(-c5ccc(Br)cc5)nn4)cc3n(CC(C)C)c12`: the growth was 5.61% (active).
Next, `CCCCCCCCCCCCCCCCCCn1cc(COc2ccc(C=O)cc2)nn1`: 104%.
Next, `O=[N+]([O-])c1ccc(N=Nc2ccccc2)cc1`: 109%; `Nc1c(C(=O)Nc2cccc3cnccc23)sc2nc3c(cc12)CN(Cc1ccccc1)CC3`: 94.8%.
For the compound `Cc1ccc(S(=O)(=O)N2CCc3ccc(O)c4c3C2CCc2ccccc2-4)cc1` (stereo not given), the growth was 106%.
Turning to `CCOC(=O)c1ccccc1NC1=C(Cl)C(=O)c2nc(C)ccc2C1=O`, the growth is 97.3%.
Take `NC[C@@H]1CCN(c2cc3c(cc2F)c(=O)n(N)c(=O)n3Cc2ccc(-c3ccccc3)cc2)C1`: the growth is 72.6%.
On to `COc1cc(CCC[P+](c2ccccc2)(c2ccccc2)c2ccccc2)c(OC)c2c1OCO2`, for which the growth was -25.3% (active).
For the compound `N#Cc1c(-c2ccc(C(F)(F)F)cc2)c(F)c(NCCC2CCC(O)C2)n2c1nc1ccccc12` (stereo not given), the growth is 64.2%.
As to `Cc1cc(Nc2cc(N3CCN(C)CC3)nc(Sc3ccc(NC(=O)C4CC4)cc3)n2)n[nH]1`, the growth is 46.7%.
